Drawing on PubChem BioAssay (NCATS), this text covers Potency and activity change, negative = thiol reactive for 30 compounds.

The structures appear in SMILES notation. Results filed as inconclusive are left out. A call without a number means that no potency is given here. Values without a mark were called inactive. Activity calls are given as the source filed them. Calls come from the whole dose curve; as a rule, active = well fitted inhibition curve with a large enough effect; inconclusive = small, poorly fitted or top-dose-only effect; inactive = no such curve, though single readings can be large or run the other way.
Potency is the fitted concentration of half-maximal effect.

The test is described as follows: Primary fluorescence-based thiol-reactive (MSTI) qHTS assay for identification of artifact compounds. (AID 1845221).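 For activity change, negative = thiol reactive: thiol-reactive compounds lower the probe fluorescence signal.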 Note: nearly all actives have a fitted effect of over 65% in size. The following applies: MSTI thiol-reactivity probe, 1 h; series mostly up to 53.8 µM. A digest of the protocol: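 Probe: MSTI 4 uM, PBS pH 7.4, 2% DMSO. Incubation 1 h, RT, light-protected. Readout fluorescence 525/598 nm.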
Background: In qHTS, concentration-response curves come from the screen itself.
`CC(=O)O[C@@H]1[C@H]2[C@@H](OC(=O)c3ccccc3)[C@@H](C)C[C@]2(O)[C@H](OC(C)=O)[C@@]2(C)[C@@H]3CC(C)(C)C(=O)[C@]3(OC(C)=O)C[C@@]12C`: the Potency result is “inactive”.
The same measure, in the same setting: for `CC(=O)OCC1=C[C@H](O)[C@@H]2C(C(=O)O)=CO[C@@H](O[C@@H]3O[C@H](CO)[C@@H](O)[C@H](O)[C@H]3O)[C@H]12` the value was “inactive”; for `COc1ccc(C(O[C@@H]2O[C@H](CO)[C@@H](O)[C@H](O)[C@H]2O)C(CO)Oc2ccc(/C=C/CO)cc2OC)cc1O` (stereo not given in full), 5.19 µM (active); for `O=S(=O)(Nc1ccc(C(O)(C(F)(F)F)C(F)(F)F)cc1)c1cccs1`, “inactive”.
As to `CC1(C)CCCC2(C)C1C(O)C=C(CO)C2(O)C(=O)O` (stereo not given), the Potency result is “inactive”.
For `COc1cc(CCc2ccccc2)c(C(=O)O)c2c1CC(C(C)(C)O)O2` (stereo not given), the Potency entry was “inactive”.
Still for that read-out and setting: then `Cc1coc2c1CC1OC1(C)CCC1OC1(C)C2` (stereo not given), with “inactive”; and `COc1cc2c(cc1OC)CN(C(=O)[C@@H](NCc1ccncc1)C(C)(C)C)CC2`, with “inactive”; and `O=C(C1CC1)N1CC[C@@H](Cc2n[nH]c(=O)n2-c2ccc(-c3ccc4occc4c3)cc2)C1`, with “inactive”.
On to `CCC[C@@H]1C[C@@H](C(=O)N[C@H](C(C)Cl)[C@H]2O[C@H](SC)[C@H](O)[C@@H](O)[C@H]2O)N(C)C1` (stereo not given in full), for which the Potency result is “inactive”.
For `C=CC(C)(CC/C=C(\C)CC/C=C(\C)CC(O)/C=C(\C)C(=O)O)O[C@@H]1O[C@H](CO)[C@@H](O)[C@H](O)[C@H]1O[C@@H]1O[C@H](CO)[C@@H](O)[C@H](O)[C@H]1O` (stereo not given in full), the Potency result was “inactive”.
Same read-out and setting: for `CCC(NC(=O)CC(NC(=O)C(CO)NC(=O)C(CC)NC(=O)c1ccc[nH]1)c1ccccc1)C(=O)O` (stereo not given) the value was “inactive”; for `C=C1CCC2(OC1)OC1CC3C4CC=C5CC(O)CC(O[C@@H]6OC[C@@H](O)[C@H](O)[C@H]6O)C5(C)C4CCC3(C)C1(O)C2C` (stereo not given in full), “inactive”.
Consider `C[C@]12CC[C@@H]3c4ccc(O[C@@H]5O[C@H](C(=O)O)[C@@H](O)[C@H](O)[C@H]5O)cc4CC[C@H]3[C@@H]1CCC2=O`, for which the Potency entry is “inactive”.
Regarding `C=C1CC[C@H]2[C@@](C)(CCC[C@@]2(C)C(=O)O)[C@@H]1CCC(C)CCO` (stereo not given in full), the Potency entry was “inactive”.
As for `C=CC1(C)CC2=CCC3C(C)(C(=O)O)CCCC3(C)C2CC1OC(C)=O` (stereo not given), the Potency result was “inactive”.
With `Nc1ncnc2c1ncn2[C@H]1CCCO1`, the Potency entry was “inactive”.
The same measure, in the same setting: for `CC(C)(O)CNc1nc(Nc2ccnc(C(F)(F)F)c2)nc(-c2cccc(C(F)(F)F)n2)n1` the value was “inactive”; for `CC1(C)CC[C@]2(C(=O)O[C@@H]3O[C@H](CO)[C@@H](O)[C@H](O)[C@H]3O)CC[C@]3(C)C(=CCC4[C@@]5(C)C[C@@H](O)[C@H](O)C(CO)(CO)C5CC[C@]43C)C2[C@@H]1O` (stereo not given in full), “inactive”; for `C=CC1(C)C=C2C(=O)CC3C(C)(C)CCCC3(C(=O)O)C2(O)CC1` (stereo not given), “inactive”.
For the compound `O=C(NN1CCCCC1)c1nn(-c2ccc(Cl)cc2Cl)c(-c2ccc(C#Cc3ccc(C(F)(F)F)cc3)s2)c1CNS(=O)(=O)N1CCCC1`, the Potency result is “inactive”.
In the case of `O=C1N(CC2CCCCN2)CCN1c1ccccc1` (stereo not given), the Potency entry is “inactive”.
For `COc1cc([C@H]2OC[C@@H]3[C@@H](c4ccc(O[C@@H]5O[C@H](CO)[C@@H](O)[C@H](O)[C@H]5O)c(OC)c4)OC[C@]23O)ccc1O`, the Potency entry is “inactive”.
On the same count and under the same terms, for `CC(C)(O)C1CC=C(C(=O)OCC2OC(Oc3c(O)cc(C(=O)O)cc3O)C(O)C(O)C2O)CC1` (stereo not given) the value was 0.822 µM (active).
In the case of `O=C(CCCCc1ccc2ccccc2c1)C(F)(F)F`, the Potency result was “inactive”.
Consider `C=CC(C)(O)CC/C=C(/C)C(=O)OC1C(OC2OCC(OC3OC(CO)C(O)C(O)C3O)C(OC3OCC(O)C(OC4OC(C)C(O)C(O)C4O)C3O)C2O)COC(OC(=O)C23CCC(C)(C)CC2C2=CCC4C5(C)CCC(OC6OC(CO)C(OC7OC(CO)C(O)C(OC8OCC(O)C(O)C8O)C7O)C(O)C6O)C(C)(C)C5CCC4(C)C2(C)CC3O)C1O` (stereo not given), for which the activity change, negative = thiol reactive was 146% [at 6.41 µM].
For `Cc1cccc(-c2[nH]c(CNc3ccccc3F)nc2-c2ccc3ncnn3c2)n1`, the Potency entry is “inactive”.
The same measure, in the same setting: for `CNC(=O)O[C@H]1COc2ccc(N3CCN(C4COC4)CC3)cc2[C@@H]1NC(=O)c1ccc(F)cc1` the value was “inactive”.
As for `COc1cc(C(=O)OC[C@H]2O[C@H](O[C@@]3(CO)O[C@@H](CO)[C@H](O)[C@H]3O)[C@H](O)[C@@H](O)[C@@H]2O)ccc1O`, the Potency result is “inactive”.
`C[C@]12CCC(=O)C=C1[C@@H](O)C[C@@H]1[C@@H]2[C@@H](O)C[C@@]2(C)[C@H]1CC[C@]2(O)C(=O)CO`: the Potency entry was “inactive”.
